HepG2 tox – qHTS for Inhibitors of TGF-b: Cytotox Counterscreen; HepG2 CAGA-GFP viability, ATP luminescence, 18 h; Potency, µM (series often up to 46.1 µM), for inactives: at the top dose activity change, negative = cytotoxicity, most hits filed as cytotoxic; hit rate 0.76% among 410,000
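HepG2 CAGA-GFP cells (1000/well, DMEM with 1% FBS) received compound, then TGF-beta at 500 pg/mL final, and were incubated 18 hours at 37 degrees C. Viability was read by CellTiter-Glo luminescence. Media-only wells were set as complete cell-killing and DMSO as no toxicity.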
DT40 TDP1 CPT – qHTS for Inhibitors of human tyrosyl-DNA phosphodiesterase 1 (TDP1): qHTS in cells in presence of CPT; hit rate 12% among 420,000; Potency, µM (highest dose often 46.2 µM), for the others: at the highest dose activity change, negative = growth inhibition, most hits filed as inhibitors; chicken DT40 Tdp1-/-;hTDP1 cells + 20 nM CPT, ATP luminescence, 48 h; further: on the % scale 0 is the no-effect control and ±100 the full control effect; nearly all actives have a fitted effect of over 55% in size
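Chicken DT40 Tdp1-/- cells complemented with human TDP1, 400 cells/well, exposed to compounds plus 20 nM camptothecin for at least 48 h at 37 C; viability read as ATP content by CellTiter-Glo luminescence.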
HT1080-NT tox – qHTS for induction of synthetic lethality in tumor cells producing 2HG: qHTS for the HT-1080-NT fibrosarcoma cell line; HT-1080-NT fibrosarcoma viability, CellTiter-Glo ATP luminescence, 48 h; Potency, µM (top dose mostly 46.1 µM), without a hit: at the top dose activity, negative = less viability, usual class: cytotoxic; hit rate 1.6% among 360,000;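 further: NT is the 2HG producing partner of a matched IDH1 knockdown line; 0% = DMSO-treated cells and -100% = media-only wells without cells; nearly all actives have a fitted effect of over 55% in size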
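Compounds were tested in concentration-response format on HT-1080-NT cells for 48 hours at 37 degrees C. Cell viability came from CellTiter-Glo luminescence; curves were classified by r2, response magnitude and activity.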
TGFb SMAD3 inh – qHTS for Inhibitors of TGF-b. AID 588855, 2011. HepG2 CAGA-GFP TGF-b/SMAD3 reporter, GFP fluorescence, 18 h; TGF-beta stimulated, 500 pg/mL final. Potency, µM (highest dose often 46.1 µM), without a hit: top-dose activity, negative = inhibition, hits mostly inhibitors. hit rate 1.2% among 410,000; further: on the % scale 0 is the no-effect control and ±100 the full control effect; nearly all actives have a fitted effect of over 65% in size
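Inhibition of TGF-beta-driven CAGA-GFP reporter expression in HEPG2 cells is measured by cellular GFP fluorescence after 18 h stimulation with 500 pg/mL recombinant TGF-beta in 1% FBS medium at 37 degrees C.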
DT40 TDP1 no CPT – qHTS for Inhibitors of human tyrosyl-DNA phosphodiesterase 1 (TDP1): qHTS in cells in absence of CPT | DT40 Tdp1-/- hTDP1 cells, no CPT, ATP luminescence, 48 h | Potency, µM (doses to about 46.2 µM), for inactives: top-dose activity change, negative = growth inhibition, actives largely listed as inhibitors | hit rate 15% among 420,000 | AID 686978, 2013; further: on the % scale 0 is the no-effect control and ±100 the full control effect; nearly all actives have a fitted effect of over 55% in size
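Stably hTDP1-transfected Tdp1-null chicken DT40 cells were treated with library compounds minus camptothecin and grown for at least 48 hr at 37 °C, after which cellular ATP was quantified by luminescence.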
HT1080 IDH1KD tx – qHTS for induction of synthetic lethality in tumor cells producing 2HG: qHTS for the HT-1080-IDH1KD cell line | HT-1080 IDH1 knockdown viability, ATP luminescence, 48 h | Potency, µM (top dose mostly 46.1 µM), for inactives: top-dose activity, negative = toxicity, usual class: cytotoxic | hit rate 2% among 360,000;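 further: 0% = DMSO wells and -100% = cell-free medium wells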
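Luminescent ATP read-out (CellTiter-Glo, 10 min at room temperature) after 48 h compound exposure at 37 °C gave viability of IDH1-knockdown HT-1080 cells. Activity was normalised to DMSO and cell-free wells, then fitted as concentration-response curves.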
* marks the source's active call; other numbers are inactive results; ? = inconclusive; / = not tested or not shown. Hits are enriched below; roughly 17% of the tested compounds scored in any of these assays. The call rests on the fitted dose curve; in most records, active means well fitted curve in the direction sought with a large enough effect; inconclusive means small, poorly fitted or top-dose-only effect, or another doubt; inactive means no such curve, though single readings can be large; an effect the other way counts as inactive or inconclusive. Potency means the concentration at half of the fitted maximal effect.

SMILES | HepG2 tox | DT40 TDP1 CPT | HT1080-NT tox | TGFb SMAD3 inh | DT40 TDP1 no CPT | HT1080 IDH1KD tx
COc1cc(/C=N\NC(=O)CC#N)ccc1OC/C=C/c1ccccc1 | -32.6% | 25.9µM* | -21.7% | 0.0% | ? | ?
COc1cc(-c2ccc3cc(OC)c(OC)c(OC)c3c2)cc(OC)c1OC | -38.0% | 20.6µM* | ? | ? | ? | ?
COc1ccc(-c2cnc(SCC(=O)Nc3cc(C)on3)n2Cc2ccco2)cc1 | -3.5% | -17.4% | -9.4% | -19.1% | ? | -20.1%
COc1c(-c2coc3cc4c(cc3c2=O)CC(O)C(C)(C)O4)ccc2c1C=CC(C)(C)O2 (configuration not stated) | / | 0.0461µM* | / | / | 0.0206µM* | /
Cc1cc[n+](CCC2CCCCC2)cc1 | -8.8% | 10µM* | / | ? | 11.2µM* | /
CC(OC(=O)c1ccc(Cl)c(S(N)(=O)=O)c1)C(=O)NCc1ccc2c(c1)OCO2 (configuration not stated) | -13.0% | 14.7% | -6.2% | -0.4% | -14.5% | -4.1%
CCCCCC1CCC(c2ccc(/C(N)=N/O)cc2)CC1 (configuration not stated) | 5.4% | 14.6µM* | -6.1% | 5.9% | 8.2µM* | 1.3%
CC(=O)Oc1cccc(C(=O)O)c1OC(C)=O | / | 9.4% | / | / | -5.4% | /
O=C(Nc1ccnn1C1CCN(C(=O)c2cccc(Cl)c2)CC1)C1CCOC1 (configuration not stated) | 9.0% | -0.8% | 28.2% | -0.2% | -7.8% | 2.8%
COc1ccc(Nc2nc(N3CCN(S(=O)(=O)N(C)C)CC3)nc3ccccc23)cc1 | -31.3% | 11.6µM* | -4.1% | -20.9% | 8.2µM* | -8.8%
CCOC(=O)[C@]12CCCC=C1N(Cc1ccc3c(c1)OCO3)C(=O)[C@H](CC(=O)N1CCCC1)C2 | / | ? | 1.4% | / | 20.6µM* | 0.3%
CCOC(=O)c1[nH]c2ccccc2c1NC(=O)c1cc(OCC)c(OCC)c(OCC)c1 | -22.2% | ? | / | -24.2% | ? | /
COc1ccccc1N1C(=O)S/C(=C\c2cc(C)n(C)c2C)C1=O | -1.2% | ? | 13.7% | -11.6% | ? | 10.9%
O=c1[nH]c(/C=C/c2ccc(Br)cc2)nc2ccccc12 | 7.7% | -10.5% | -2.5% | -9.2% | -11.5% | 15.3%
CC(=O)Nc1cccc(-c2ccnc3c2CC(C)(C(=O)NCCC(F)(F)F)O3)c1 (configuration not stated) | 3.0% | 3.66µM* | ? | -13.6% | 4.11µM* | ?
CCc1ccc(NS(=O)(=O)c2c(C)nc3sc(CC)nn3c2=O)cc1 | -12.0% | ? | 8.8% | -3.0% | 13µM* | 0.7%
Cn1c(=O)c2c(ncn2CC(=O)OCC(=O)NCc2ccccc2Cl)n(C)c1=O | 0.8% | 6.6% | 7.1% | 8.3% | -2.9% | -1.2%
O=C(COc1ccc(F)cc1)NNC(=O)c1cc2ccccc2oc1=O | -19.8% | 6.8% | 6.6% | 3.5% | -11.6% | -2.1%
Cc1cccc(C)c1-n1ncc(C(=O)N2CCN(c3ccccc3)CC2)c1C1CCN(C(=O)OC(C)(C)C)CC1 | 7.1% | ? | / | -2.8% | ? | /

High-throughput results from PubChem BioAssay.
